Source: PubChem BioAssay AID2284076 (EPA ToxCast)
Activity calls are given as the source filed them. The calls were made as follows: active = hit-call score of the fitted dose curve at least 0.9, where 1 is the maximum; inactive = score below 0.9.

The molecules below were run against human EphA1 Receptor Tyrosine Kinase, EPHA1 (gene 2041) (UniProt P21709) (assay: ERF_FR_ENZ_hEPHA1: Eurofins (ERF) Enzymatic Radiometric [Km ATP] KinaseProfiler LeadHunter Assay for human EphA1 Receptor Tyrosine Kinase).
Sequence of human EphA1 Receptor Tyrosine Kinase, EPHA1 (gene 2041) (P21709 whole entry, looked up): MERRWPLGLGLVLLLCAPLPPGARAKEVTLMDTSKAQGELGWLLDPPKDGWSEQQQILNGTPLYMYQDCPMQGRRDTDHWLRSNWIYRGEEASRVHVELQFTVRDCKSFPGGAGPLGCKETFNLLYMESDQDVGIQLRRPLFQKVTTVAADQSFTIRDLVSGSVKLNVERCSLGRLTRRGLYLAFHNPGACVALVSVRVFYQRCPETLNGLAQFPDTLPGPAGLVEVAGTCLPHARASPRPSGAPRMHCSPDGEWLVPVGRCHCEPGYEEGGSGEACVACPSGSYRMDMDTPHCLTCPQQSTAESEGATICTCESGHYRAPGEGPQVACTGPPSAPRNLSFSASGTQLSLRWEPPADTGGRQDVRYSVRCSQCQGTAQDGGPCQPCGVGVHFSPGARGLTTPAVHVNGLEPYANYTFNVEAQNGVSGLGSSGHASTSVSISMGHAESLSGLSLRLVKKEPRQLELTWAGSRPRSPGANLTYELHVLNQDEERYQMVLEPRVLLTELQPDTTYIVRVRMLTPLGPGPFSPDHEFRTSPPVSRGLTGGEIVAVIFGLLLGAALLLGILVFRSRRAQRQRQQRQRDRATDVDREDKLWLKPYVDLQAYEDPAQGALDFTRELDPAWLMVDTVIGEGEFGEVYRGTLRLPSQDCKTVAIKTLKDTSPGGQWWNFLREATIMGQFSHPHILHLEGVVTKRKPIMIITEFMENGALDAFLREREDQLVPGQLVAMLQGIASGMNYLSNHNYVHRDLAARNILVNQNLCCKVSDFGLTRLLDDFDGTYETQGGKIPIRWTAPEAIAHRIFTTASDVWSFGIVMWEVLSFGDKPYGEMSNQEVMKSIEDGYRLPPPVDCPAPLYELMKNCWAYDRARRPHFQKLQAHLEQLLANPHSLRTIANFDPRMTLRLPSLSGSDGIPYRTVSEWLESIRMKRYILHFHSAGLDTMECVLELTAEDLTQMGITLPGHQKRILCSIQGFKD
Experimental: ERF_FR_ENZ_hEPHA1 is a biochemical, single-readout assay that uses extracted gene-proteins in a cell-free assay. Measurements were taken 0.5 hour after chemical dosing in a 96-well plate. See EphA1 Human RTK Kinase Enzymatic HTRF Assay [Km ATP], Cerep.ERF_FR_ENZ_hEPHA1 is an assay component calculated from the ERF_FR_ENZ_hEPHA1 assay. It is designed to measure enzyme activity using a type of enzyme reporter as detected by fluorescence intensity with HTRF technology.Data from the assay component ERF_FR_ENZ_hEPHA1 was analyzed at the assay endpoint, ERF_FR_ENZ_hEPHA1, in the positive analysis fitting direction relative to DMSO as the negative control and baseline of activity. Using a type of enzyme reporter, loss-of-signal activity can be used to understand changes in enzymatic activity as they relate to gene EPHA1. To generalize the intended target to other relatable targets, this assay endpoint is annotated to the kinase intended target family, where the subfamily is receptor tyrosine kinase.
EphA1 (h) is incubated with 8 mM MOPS pH 7.0, 0.2 mM EDTA, 250 uM […], 10 mM MgAcetate and [gamma-33P]-ATP (specific activity and concentration as required). The reaction is initiated by the addition of the Mg/ATP mix. After incubation for 40 minutes at room temperature, the reaction is stopped by the addition of phosphoric acid to a concentration of 0.5%. […]

| SMILES | outcome |
| --- | --- |
| O=C(/C=C/c1ccc(O)cc1)CC(=O)/C=C/c1ccc(O)cc1 | inactive |
